Data as given in PubChem BioAssay (NCATS).
Where “and” joins values, the source holds several entries; their conditions need not be identical. Identical values can stand only once. Inconclusive results are not listed. The source holds several records for some structures; these can differ, active in one and inactive in another. Calls of active or inactive are those of the source. Unless noted, the call rests on the fitted dose curve; in most records, active means well fitted curve in the direction sought with a large enough effect; inconclusive means small, poorly fitted or top-dose-only effect, or another doubt; inactive means no such curve, though single readings can be large; an effect the other way counts as inactive or inconclusive.

How the values were obtained:
[1] = molecular target: Rap guanine nucleotide exchange factor 3 (Homo sapiens) (UniProt O95398); experiment: Confirmatory qHTS for antagonist of cAMP-regulated guanine nucleotide exchange factor 3 (EPAC1) (AID 1645880);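 further: plate controls were DMSO only for no effect and full effect of the ATA control for full effect; nearly all actives have a fitted effect of over 55% in size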
In short: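 Nucleotide exchange uses 100 nM EPAC1, 250 nM RAP1B-BODIPY-GDP and 50 uM GDP, with compounds in a concentration-titration series. After 5 min at room temperature, fluorescence (480 nm ex/540 nm em) is read every 5 min for 30 min. Data are normalized to control ATA and DMSO.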

[2] = molecular target: Rap guanine nucleotide exchange factor 3 (Homo sapiens) (UniProt O95398); experiment: Confirmatory qHTS for agonist of cAMP-regulated guanine nucleotide exchange factor 3 (EPAC1) (AID 1645881);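 further: EPAC1 catalysed release of BODIPY-GDP from Rap1B seen as fluorescence loss; 100% = effect of cAMP agonist control; nearly all actives have a fitted effect of over 75% in size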
[3] = molecular target: Rap guanine nucleotide exchange factor 4 (Homo sapiens) (UniProt Q8WZA2); experiment: Confirmatory qHTS for agonist of cAMP-regulated guanine nucleotide exchange factor 4 (EPAC2) (AID 1645884);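 further: nucleotide exchange releases bodipy-GDP from Rap1 and this lowers its fluorescence; on the % scale 0 is the no-effect control and ±100 the full control effect; nearly all actives have a fitted effect of over 65% in size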
[4] = molecular target: Rap guanine nucleotide exchange factor 4 (Homo sapiens) (UniProt Q8WZA2); experiment: Confirmatory qHTS for antagonist of cAMP-regulated guanine nucleotide exchange factor 4 (EPAC2) (AID 1645885); further: nearly all actives have a fitted effect of over 25% in size; further: potency means the concentration at half of the fitted maximal effect; on activity change, negative = inhibition: on the % scale 0 is the no-effect control and ±100 the full control effect
[5] = molecular target: Rap guanine nucleotide exchange factor 3 (Homo sapiens) (UniProt O95398); experiment: Counterscreen qHTS for antagonist of cAMP-regulated guanine nucleotide exchange factor 3 (EPAC1) (AID 1645888);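 further: fluorescence loss as bound BODIPY-GDP is released from Rap1B; % of control where 0% means no effect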
In short: (§1)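 Rap1B–BODIPY-GDP (250 nM) with 50 uM GDP; compounds pin-transferred to 9.74 nM–152 uM final (activator) or from 7.32 nM upwards (inhibitor). Fluorescence Ex/Em 480/540 nm read at 5 and 30 min, then after adding cAMP or buffer, at room temperature.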

[6] = molecular target: Glutathione peroxidase 1 (Homo sapiens) (UniProt P07203); experiment: Primary qHTS Assay for Inhibitors of Recombinant Selenoprotein Glutathione Peroxidase 1 (GPX1) (AID 1845191); further: nearly all actives have a fitted effect of over 65% in size
In short: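 GR-coupled assay: compounds preincubated 30 min at room temperature with GPX1, then reaction started with CHP; final 10 nM GPX1, 1 mM GSH, 0.5 mM CHP, 0.5 mM NADPH, 100 nM GR, 0.01% BSA, pH 7.5 Tris buffer. NADPH fluorescence (340/450 nm) read at 0 and 15 min.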

[7] = molecular target: Phospholipid hydroperoxide glutathione peroxidase GPX4 (Homo sapiens) (UniProt P36969); experiment: Primary qHTS Assay for Inhibitors of Recombinant Selenoprotein Glutathione Peroxidase 4 (GPX4) (AID 1845192); further: nearly all actives have a fitted effect of over 65% in size; on activity change, negative = inhibition: series mostly up to about 50 µM; on the % scale 0 is the no-effect control and ±100 the full control effect
In short: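 GR-coupled assay: recombinant GPX4 preincubated 30 min with compound at room temperature; final 200 nM GPX4, 1 mM GSH, 0.5 mM cumene hydroperoxide, 0.5 mM NADPH, 100 nM GR, 0.01% BSA, pH 7.5 Tris. NADPH fluorescence (340/450 nm) read at 0 and 15 min.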

[8] = Viability counterscreen for antagonist of constitutive androstane receptor (CAR) against the NCATS DSHEA and TCM libraries (AID 1794837);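 further: compound exposure lasted 24 h before viability reading; 0% is about no effect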
In short: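 HepG2-CYP2B6-hCAR cells, 2,500/well, were exposed 24 hr at 37C to substances together with 48 uM CITCO (final). Viability was read as CellTiter-Fluor fluorescence (Ex/Em 405/540 nm) after 1 hr.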

[9] = Viability counterscreen for agonist of constitutive androstane receptor (CAR) against the NCATS DSHEA and TCM libraries (AID 1794838);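 further: HepG2 cells with CYP2B6 reporter and hCAR plus 0.75 µM PK11195 antagonist; 0% is about no effect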
In short: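 HepG2-CYP2B6-hCAR cells (2,500/well) treated 24 h at 37C with compounds plus 0.75 uM PK11195; viability read by CellTiter-Fluor fluorescence, Ex/Em 405/540 nm.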

[10] = molecular target: Nuclear receptor subfamily 1 group I member 3 (Homo sapiens) (UniProt Q14994); experiment: Primary qHTS for agonist of constitutive androstane receptor (CAR) against the NCATS DSHEA and TCM libraries (AID 1794839);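 further: HepG2 cells expressing human CAR with a CYP2B6 reporter plus PK11195 antagonist; 0% is about no effect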
In short: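 HepG2-CYP2B6-hCAR cells, 2,500/well, attached 5 h, then dosed with 0.75 µM PK11195 (final) for 24 h at 37 °C. Luciferase luminescence read (ONE-Glo); CellTiter-Fluor viability (Ex/Em 405/540 nm) in same wells; CITCO positive control.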

[11] = HepG2 viability counterscreen (readout 2: ATP content) against the NCATS DSHEA and TCM libraries (AID 1794840); further: 0% is about no effect
In short: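 HepG2 cells, 1,000/well, attached ~4 h, then exposed ~24 h at 37C to substances. Protease activity read by fluorescence of 25 uM GF-AFC (Ex/Em 380/510 nm) after 30 min; ATP then by CellTiter-Glo luminescence.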

[12] = NCATS anti-infectives library activity on the primary C. elegans qHTS viability assay (AID 1745855; calls by dose curve; further: potency means the concentration at half of the fitted maximal effect)
In short: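 Viability is taken from GFP fluorescence of PE254-GFP-FLuc C. elegans imaged by laser cytometry over 7 days. Ten L1 worms per well grow at 21 °C on TOP10 E. coli capsules with titrated compound; levamisole marks toxicity.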

[13] = NCATS anti-infectives library activity on HEK293 viability as a counter-qHTS vs the C. elegans viability qHTS (AID 1745854);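 further: HEK293 cells exposed to compounds for 24 hr before the viability read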; further: potency means the concentration at half of the fitted maximal effect
In short: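 Cytotoxicity in human HEK293 cells is measured by ATP-dependent CellTiter-Glo luminescence following a 24 hr incubation with titrated library compounds at 37C. Top final concentration is 41.7 uM.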

[14] = molecular target: Rap guanine nucleotide exchange factor 3 (Homo sapiens) (UniProt O95398); experiment: Counterscreen qHTS for agonist of cAMP-regulated guanine nucleotide exchange factor 3 (EPAC1) (AID 1645889); further: potency means the concentration at half of the fitted maximal effect; nearly all actives have a fitted effect of over 40% in size
In short: as §1

Glutathione peroxidase 1 (Homo sapiens), sequence (P07203 whole entry, looked up): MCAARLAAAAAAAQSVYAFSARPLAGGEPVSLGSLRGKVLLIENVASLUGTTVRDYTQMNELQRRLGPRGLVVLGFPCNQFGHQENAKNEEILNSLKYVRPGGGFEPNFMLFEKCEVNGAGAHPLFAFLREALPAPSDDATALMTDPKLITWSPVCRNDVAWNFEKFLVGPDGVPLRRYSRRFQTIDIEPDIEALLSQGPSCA
Rap guanine nucleotide exchange factor 4 (Homo sapiens), sequence (Q8WZA2 whole entry, looked up): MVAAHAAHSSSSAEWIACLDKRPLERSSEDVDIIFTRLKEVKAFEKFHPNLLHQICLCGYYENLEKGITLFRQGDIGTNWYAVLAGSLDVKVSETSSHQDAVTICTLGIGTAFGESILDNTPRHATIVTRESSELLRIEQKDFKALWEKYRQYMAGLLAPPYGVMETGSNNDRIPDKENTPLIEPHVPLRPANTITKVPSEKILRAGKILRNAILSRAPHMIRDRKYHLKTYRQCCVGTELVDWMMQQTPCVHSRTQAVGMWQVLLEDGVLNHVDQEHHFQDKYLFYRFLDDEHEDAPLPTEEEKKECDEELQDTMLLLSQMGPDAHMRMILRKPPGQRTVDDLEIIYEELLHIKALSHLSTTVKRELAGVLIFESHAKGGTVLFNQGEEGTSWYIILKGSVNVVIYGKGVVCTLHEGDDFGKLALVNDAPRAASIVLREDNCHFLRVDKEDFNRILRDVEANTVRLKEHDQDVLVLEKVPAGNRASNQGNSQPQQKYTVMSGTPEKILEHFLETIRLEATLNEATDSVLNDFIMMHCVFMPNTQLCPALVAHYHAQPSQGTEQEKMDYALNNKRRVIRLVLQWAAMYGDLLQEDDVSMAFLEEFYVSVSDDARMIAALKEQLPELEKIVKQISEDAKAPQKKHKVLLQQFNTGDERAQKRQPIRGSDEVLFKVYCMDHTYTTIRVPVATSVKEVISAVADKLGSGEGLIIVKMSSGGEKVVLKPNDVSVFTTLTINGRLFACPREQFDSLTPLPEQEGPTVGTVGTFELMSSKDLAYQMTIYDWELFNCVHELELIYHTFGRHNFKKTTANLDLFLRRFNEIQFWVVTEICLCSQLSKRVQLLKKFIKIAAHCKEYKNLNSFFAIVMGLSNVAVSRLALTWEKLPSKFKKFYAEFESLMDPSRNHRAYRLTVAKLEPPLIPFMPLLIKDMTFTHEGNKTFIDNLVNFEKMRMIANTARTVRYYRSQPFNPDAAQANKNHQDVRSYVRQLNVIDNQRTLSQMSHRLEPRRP
Rap guanine nucleotide exchange factor 3 (Homo sapiens), sequence (O95398 whole entry, looked up): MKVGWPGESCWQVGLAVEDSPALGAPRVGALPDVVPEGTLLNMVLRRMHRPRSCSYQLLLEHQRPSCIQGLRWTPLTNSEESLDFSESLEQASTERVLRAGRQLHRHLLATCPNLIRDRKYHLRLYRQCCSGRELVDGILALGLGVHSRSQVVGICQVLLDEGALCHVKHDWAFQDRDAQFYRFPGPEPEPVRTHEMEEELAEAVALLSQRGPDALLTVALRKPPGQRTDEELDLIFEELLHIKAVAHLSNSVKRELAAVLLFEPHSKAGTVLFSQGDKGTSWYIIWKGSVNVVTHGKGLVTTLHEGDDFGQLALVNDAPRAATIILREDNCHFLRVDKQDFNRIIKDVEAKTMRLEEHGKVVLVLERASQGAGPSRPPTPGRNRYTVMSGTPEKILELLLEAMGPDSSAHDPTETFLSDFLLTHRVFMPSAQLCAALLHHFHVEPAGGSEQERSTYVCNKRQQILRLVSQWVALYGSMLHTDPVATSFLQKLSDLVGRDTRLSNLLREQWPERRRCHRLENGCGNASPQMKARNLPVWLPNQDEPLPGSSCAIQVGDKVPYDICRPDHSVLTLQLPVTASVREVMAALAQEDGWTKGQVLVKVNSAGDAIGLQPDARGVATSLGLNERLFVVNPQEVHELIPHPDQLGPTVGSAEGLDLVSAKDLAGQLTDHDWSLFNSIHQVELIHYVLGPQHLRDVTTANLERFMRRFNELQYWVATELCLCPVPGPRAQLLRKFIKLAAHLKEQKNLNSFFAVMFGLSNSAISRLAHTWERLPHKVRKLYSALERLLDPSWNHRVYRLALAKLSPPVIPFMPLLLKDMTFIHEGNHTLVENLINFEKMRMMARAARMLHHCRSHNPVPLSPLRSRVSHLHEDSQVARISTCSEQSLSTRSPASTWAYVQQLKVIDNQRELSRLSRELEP
Phospholipid hydroperoxide glutathione peroxidase GPX4 (Homo sapiens), sequence (P36969 whole entry, looked up): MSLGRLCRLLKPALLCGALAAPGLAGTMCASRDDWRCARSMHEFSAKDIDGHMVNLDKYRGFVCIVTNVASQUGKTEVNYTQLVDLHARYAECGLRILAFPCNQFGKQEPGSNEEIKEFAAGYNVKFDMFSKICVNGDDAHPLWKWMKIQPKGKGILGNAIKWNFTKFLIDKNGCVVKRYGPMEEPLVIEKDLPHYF
Nuclear receptor subfamily 1 group I member 3 (Homo sapiens), sequence (Q14994 whole entry, looked up): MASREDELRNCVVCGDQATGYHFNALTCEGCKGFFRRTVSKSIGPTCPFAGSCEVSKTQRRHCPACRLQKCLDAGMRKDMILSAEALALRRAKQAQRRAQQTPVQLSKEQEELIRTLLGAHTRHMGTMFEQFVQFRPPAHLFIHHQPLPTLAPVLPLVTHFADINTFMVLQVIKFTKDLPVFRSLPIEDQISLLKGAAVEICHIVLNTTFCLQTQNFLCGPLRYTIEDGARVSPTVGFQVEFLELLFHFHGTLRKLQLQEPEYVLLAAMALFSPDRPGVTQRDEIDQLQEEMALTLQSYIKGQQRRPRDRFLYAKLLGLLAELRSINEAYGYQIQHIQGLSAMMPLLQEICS

C/C=C(/C(=C/C)c1ccc(O)cc1)c1ccc(O)cc1
active: Potency [4] 22.1 µM
inactive: Potency [1] | outcome [2] | Potency [3] | activity change, negative = inhibition [4] -2.47% [at 12.7 µM] | activity change, negative = inhibition [5] -9.27% [at 30.8 µM] | Potency [6] | Potency [7]

Nc1nc2ncc(CNc3ccc(C(=O)N[C@@H](CCC(=O)O)C(=O)O)cc3)nc2c(=O)[nH]1
inactive: outcome [8] | outcome [9] | outcome [10] | outcome [11]

COc1cccc2c1C(=O)c1c(O)c3c(c(O)c1C2=O)C[C@@](O)(C(=O)CO)C[C@@H]3O[C@H]1C[C@H](N)[C@H](O)[C@H](C)O1
inactive: Potency [7]
active: Potency [12] 23 µM

CC[C@@H](CO)NCCN[C@@H](CC)CO
inactive: Potency [13] | Potency [6]

CC1(C)O[C@@H]2[C@@H](CO[C@@]3(COS(N)(=O)=O)OC(C)(C)O[C@@H]23)O1
inactive: Potency [13] | Potency [12] | Potency [6] | Potency [7]

COc1cccc2c1C(=O)c1c(O)c3c(c(O)c1C2=O)C[C@@](O)(C(C)=O)C[C@@H]3O[C@H]1C[C@H](N)[C@H](O)[C@H](C)O1
active: Potency [14] 14.1 µM | Potency [13] 5.62 µM | Potency [12] 5.78 µM
inactive: Potency [1] | outcome [2] | Potency [3] | Potency [4] | activity change, negative = inhibition [5] 47.7% [at 30.8 µM] | Potency [6] | Potency [7]

CCCCC1=NC2(CCCC2)C(=O)N1Cc1ccc(-c2ccccc2-c2nn[nH]n2)cc1
inactive: Potency [13] | Potency [6] | Potency [7]

CCCCCCc1ccc(O)cc1O
inactive: outcome [2] | Potency [3] | Potency [6] | Potency [7]
active: Potency [4] 39.3 µM

O=C1OC(c2ccc(O)cc2)(c2ccc(O)cc2)c2ccccc21
inactive: Potency [1] | outcome [2] | Potency [3] | Potency [6]
active: Potency [4] 24.8 µM and 27.8 µM
